Values joined by “and” are separate entries in the source; they are usually repeats but may differ in a detail not shown here. Equal entries are not always repeated. Results filed as inconclusive are left out. Entries that show only a call come without a potency. Where a structure was tested more than once in an assay, its records may differ in their call. Active and inactive are the calls of the source. Unless noted, the call rests on the fitted dose curve; in most records, active means well fitted curve in the direction sought with a large enough effect; inconclusive means small, poorly fitted or top-dose-only effect, or another doubt; inactive means no such curve, though single readings can be large; an effect the other way counts as inactive or inconclusive.
How the values were obtained:
[1] = target: Chromobox protein homolog 1 (Homo sapiens) (UniProt P83916); experiment: qHTS Validation Assay for Inhibitors of HP1-beta Chromodomain Interactions with Methylated Histone Tails (AID 488953); further: nearly all actives have a fitted effect of over 50% in size; further: potency means the concentration at half of the fitted maximal effect
Sequence of Chromobox protein homolog 1 (Homo sapiens) (P83916 whole entry, looked up): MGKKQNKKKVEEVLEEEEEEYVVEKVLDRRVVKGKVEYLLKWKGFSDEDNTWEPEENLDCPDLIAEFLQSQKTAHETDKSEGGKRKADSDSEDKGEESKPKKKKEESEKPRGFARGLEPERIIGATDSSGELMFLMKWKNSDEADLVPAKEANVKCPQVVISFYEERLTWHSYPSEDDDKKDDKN
How it was run: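 Compounds pinned into a preassembled complex of HP1-beta and trimethyl-K9 histone H3(1-18) biotin peptide (50 nM each; PBS pH 7.4, 0.01% Tween-20). After 30 min, bead-based AlphaScreen detection followed.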

[2] = target: Methanococcus maripaludis chaperonin (MmCpn) (UniProt Q6LX38); experiment: High-Throughput Screening for Modulators of Cytosolic Chaperonin Activity: MmCpn Primary Screen (AID 488978); further: potency means the concentration at half of the fitted maximal effect
How it was run: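 ATPase activity of 50 nM MmCpn was assayed with 30 uM ATP, 10 minutes at 37C, after a 5 min compound preincubation at room temperature. ADP production was read as HTRF emission at 590 and 665 nm.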

[3] = target: Transient receptor potential cation channel subfamily V member 1 (Homo sapiens) (UniProt Q8NER1); experiment: HTS Assay for Compounds that Act as Enhancers of the Vanilloid Receptor 1 (AID 488979)
Sequence of Transient receptor potential cation channel subfamily V member 1 (Homo sapiens) (Q8NER1 whole entry, looked up): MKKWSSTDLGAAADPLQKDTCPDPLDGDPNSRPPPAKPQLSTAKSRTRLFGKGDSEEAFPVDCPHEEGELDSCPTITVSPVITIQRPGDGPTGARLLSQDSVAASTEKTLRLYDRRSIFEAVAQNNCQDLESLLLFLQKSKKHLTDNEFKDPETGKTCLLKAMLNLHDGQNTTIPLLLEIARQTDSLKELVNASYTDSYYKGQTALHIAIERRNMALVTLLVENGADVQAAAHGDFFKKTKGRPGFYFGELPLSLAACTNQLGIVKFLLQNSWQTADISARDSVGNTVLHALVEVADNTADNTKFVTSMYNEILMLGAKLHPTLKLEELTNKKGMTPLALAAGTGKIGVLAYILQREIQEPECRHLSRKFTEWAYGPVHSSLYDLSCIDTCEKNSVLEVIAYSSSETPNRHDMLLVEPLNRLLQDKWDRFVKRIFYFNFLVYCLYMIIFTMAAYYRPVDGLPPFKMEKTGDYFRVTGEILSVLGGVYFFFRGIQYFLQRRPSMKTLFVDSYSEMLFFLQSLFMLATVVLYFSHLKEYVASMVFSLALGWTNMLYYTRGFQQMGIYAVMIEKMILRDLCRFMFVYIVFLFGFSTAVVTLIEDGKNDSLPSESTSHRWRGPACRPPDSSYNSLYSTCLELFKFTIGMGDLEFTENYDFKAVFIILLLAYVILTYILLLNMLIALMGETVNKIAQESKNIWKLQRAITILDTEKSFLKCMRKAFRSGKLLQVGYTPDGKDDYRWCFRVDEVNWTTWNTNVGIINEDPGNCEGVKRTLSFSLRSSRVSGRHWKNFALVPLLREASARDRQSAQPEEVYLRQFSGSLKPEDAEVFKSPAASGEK
How it was run: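 TRPV1-expressing cells loaded with Fluo-8 calcium dye; compounds added and calcium influx read kinetically for 3 min (agonist phase), then capsaicin at EC20 added and read 2 min more for enhancement. Fluorescence ex 480/em 520 nm.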

[4] = target: Thyrotropin receptor (Homo sapiens) (UniProt P16473); experiment: qHTS Assay for Antagonists of the Thyroid Stimulating Hormone Receptor (AID 488980); further: series mostly up to about 58 µM
Sequence of Thyrotropin receptor (Homo sapiens) (P16473 whole entry, looked up): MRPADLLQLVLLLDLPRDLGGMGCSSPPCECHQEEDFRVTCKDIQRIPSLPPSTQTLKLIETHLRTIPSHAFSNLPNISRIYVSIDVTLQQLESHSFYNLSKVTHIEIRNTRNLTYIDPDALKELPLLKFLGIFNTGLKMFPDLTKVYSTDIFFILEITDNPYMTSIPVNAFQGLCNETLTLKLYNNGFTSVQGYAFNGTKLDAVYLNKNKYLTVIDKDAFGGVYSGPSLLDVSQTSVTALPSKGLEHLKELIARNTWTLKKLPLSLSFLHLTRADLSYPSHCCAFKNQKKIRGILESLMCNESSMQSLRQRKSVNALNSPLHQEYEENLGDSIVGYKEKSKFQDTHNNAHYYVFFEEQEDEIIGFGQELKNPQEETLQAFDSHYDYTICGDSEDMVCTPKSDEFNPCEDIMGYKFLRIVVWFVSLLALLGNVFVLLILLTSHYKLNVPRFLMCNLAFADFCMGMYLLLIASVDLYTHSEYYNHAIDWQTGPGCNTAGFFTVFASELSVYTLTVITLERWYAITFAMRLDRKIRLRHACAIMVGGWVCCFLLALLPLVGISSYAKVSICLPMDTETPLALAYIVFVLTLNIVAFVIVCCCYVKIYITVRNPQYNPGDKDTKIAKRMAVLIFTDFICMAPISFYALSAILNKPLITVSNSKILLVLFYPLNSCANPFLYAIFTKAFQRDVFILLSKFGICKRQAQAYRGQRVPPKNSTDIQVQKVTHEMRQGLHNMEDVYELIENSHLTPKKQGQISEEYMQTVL
How it was run: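 Inhibition of cAMP raised by EC80 TSH (4 nM final) was read by HTRF, with lysate cAMP competing against cAMP-d2 for cryptate antibody after 30 min at room temperature. The cells were transfected HEK293 held in phosphodiesterase inhibitor RO 20-1724 at 70 uM.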

[5] = target: D(1A) dopamine receptor (Homo sapiens) (UniProt P21728); experiment: HTS Assay for Allosteric Agonists of the Human D1 Dopamine Receptor: Primary Screen for Potentiators (AID 488982)
Sequence of D(1A) dopamine receptor (Homo sapiens) (P21728 whole entry, looked up): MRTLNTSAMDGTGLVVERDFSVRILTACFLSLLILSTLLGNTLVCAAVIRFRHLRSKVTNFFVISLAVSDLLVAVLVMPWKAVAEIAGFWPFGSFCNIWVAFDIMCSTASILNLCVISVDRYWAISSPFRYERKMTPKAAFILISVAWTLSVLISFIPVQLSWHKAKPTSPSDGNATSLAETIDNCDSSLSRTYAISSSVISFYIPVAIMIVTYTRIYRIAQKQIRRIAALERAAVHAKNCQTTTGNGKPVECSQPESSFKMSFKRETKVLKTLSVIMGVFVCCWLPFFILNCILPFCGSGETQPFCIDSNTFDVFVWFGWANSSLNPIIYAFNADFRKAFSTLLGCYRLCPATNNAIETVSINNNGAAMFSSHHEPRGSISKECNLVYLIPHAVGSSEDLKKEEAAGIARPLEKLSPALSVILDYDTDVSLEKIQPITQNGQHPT
How it was run: (§1)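 Tetracycline-induced HEK293 T-REx cells force-coupled to calcium signalling were incubated overnight at 30 C and dye-loaded at room temperature. Calcium flux over 180 s after compound addition flagged agonists; a further 180 s read after EC20 dopamine flagged potentiators.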

[6] = Validation screen for small molecules that induce genotoxicity in human embryonic kidney (HEK293T) cells expressing luciferase-tagged ELG1 (AID 493106)
How it was run: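 In this validation screen, increased ELG1-luciferase signal flags compounds causing genetic stress. HEK293T reporter cells are treated 16 hr (37 °C, 5% CO2), developed with ONE-Glo for 30 min at room temperature, and imaged on a CCD-based reader.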

[7] = target: ATPase family AAA domain-containing protein 5 (Homo sapiens) (UniProt Q96QE3); experiment: Validation screen for small molecules that inhibit ELG1-dependent DNA repair in human embryonic kidney (HEK293T) cells expressing luciferase-tagged ELG1 (AID 493107);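 further: cells co-treated with the DNA-damaging agent 5-fluorouridine alongside compound; series mostly up to about 46 µM; inhibitors lower the ELG1-luciferase luminescence signal; nearly all actives have a fitted effect of over 70% in size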
Sequence of ATPase family AAA domain-containing protein 5 (Homo sapiens) (Q96QE3 whole entry, looked up, the tested form may be a part): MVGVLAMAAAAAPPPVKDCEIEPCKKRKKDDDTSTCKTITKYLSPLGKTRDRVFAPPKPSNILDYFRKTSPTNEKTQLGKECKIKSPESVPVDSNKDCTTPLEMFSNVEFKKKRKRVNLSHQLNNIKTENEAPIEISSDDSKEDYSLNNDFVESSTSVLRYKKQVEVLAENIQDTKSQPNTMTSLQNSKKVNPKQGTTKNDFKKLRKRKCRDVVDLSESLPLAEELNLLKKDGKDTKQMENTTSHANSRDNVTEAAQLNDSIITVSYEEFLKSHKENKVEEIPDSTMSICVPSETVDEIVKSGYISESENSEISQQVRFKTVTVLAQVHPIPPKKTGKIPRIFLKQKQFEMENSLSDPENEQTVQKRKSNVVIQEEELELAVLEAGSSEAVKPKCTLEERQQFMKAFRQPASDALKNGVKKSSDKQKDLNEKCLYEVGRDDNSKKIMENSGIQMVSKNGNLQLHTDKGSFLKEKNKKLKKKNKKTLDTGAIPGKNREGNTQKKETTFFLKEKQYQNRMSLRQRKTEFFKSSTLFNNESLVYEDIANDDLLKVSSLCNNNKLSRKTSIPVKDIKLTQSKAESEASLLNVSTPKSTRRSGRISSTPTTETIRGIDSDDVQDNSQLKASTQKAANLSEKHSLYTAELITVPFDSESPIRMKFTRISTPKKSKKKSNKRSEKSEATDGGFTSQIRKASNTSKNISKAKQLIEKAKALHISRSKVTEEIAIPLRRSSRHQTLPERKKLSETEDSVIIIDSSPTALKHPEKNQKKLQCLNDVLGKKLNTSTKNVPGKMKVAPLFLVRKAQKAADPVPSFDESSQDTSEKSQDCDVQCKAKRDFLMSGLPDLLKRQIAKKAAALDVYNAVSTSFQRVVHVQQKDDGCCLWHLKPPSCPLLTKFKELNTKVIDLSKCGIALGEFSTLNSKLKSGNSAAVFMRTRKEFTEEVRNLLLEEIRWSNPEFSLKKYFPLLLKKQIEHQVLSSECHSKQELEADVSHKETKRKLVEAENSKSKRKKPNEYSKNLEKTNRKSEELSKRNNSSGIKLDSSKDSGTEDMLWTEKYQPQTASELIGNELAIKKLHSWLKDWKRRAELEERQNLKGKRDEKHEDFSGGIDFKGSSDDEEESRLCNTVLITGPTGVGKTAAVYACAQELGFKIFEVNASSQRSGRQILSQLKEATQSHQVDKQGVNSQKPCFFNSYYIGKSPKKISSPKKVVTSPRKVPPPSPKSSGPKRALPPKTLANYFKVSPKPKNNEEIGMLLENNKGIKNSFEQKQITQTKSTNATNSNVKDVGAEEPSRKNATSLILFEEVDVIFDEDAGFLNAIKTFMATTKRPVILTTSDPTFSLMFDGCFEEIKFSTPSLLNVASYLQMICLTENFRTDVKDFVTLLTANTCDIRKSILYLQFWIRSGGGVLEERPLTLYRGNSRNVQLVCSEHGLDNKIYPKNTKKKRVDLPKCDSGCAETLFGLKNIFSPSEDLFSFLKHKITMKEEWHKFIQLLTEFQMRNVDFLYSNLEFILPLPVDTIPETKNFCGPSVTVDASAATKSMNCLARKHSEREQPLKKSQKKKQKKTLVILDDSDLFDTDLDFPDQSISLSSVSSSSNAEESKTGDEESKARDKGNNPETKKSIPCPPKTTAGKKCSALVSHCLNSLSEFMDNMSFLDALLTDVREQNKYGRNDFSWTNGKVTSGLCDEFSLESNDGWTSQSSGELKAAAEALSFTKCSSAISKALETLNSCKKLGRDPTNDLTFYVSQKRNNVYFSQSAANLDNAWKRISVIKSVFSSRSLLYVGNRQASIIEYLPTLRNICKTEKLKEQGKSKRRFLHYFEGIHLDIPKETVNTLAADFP
How it was run: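 Compounds reducing 5-fluorouridine-driven ELG1-luciferase signal in HEK293T cells were scored; exposure lasted 16 hr at 37 °C with luminescence detected via ONE-Glo.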

[8] = target: Thyrotropin-releasing hormone receptor (Homo sapiens) (UniProt P34981); experiment: qHTS for Small Molecule Agonists and Allosteric Enhancers of Human TRH Receptor: Validation Screen for Agonists (AID 493127;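 active means calcium activation more than 3 SD above the typical response in the agonist read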;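 further: intracellular calcium rise by fluo-8 fluorescence before TRH EC20 addition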); settings: TRH receptor agonist cell assay; at 2 µM; stronger effect = higher value
Sequence of Thyrotropin-releasing hormone receptor (Homo sapiens) (P34981 whole entry, looked up): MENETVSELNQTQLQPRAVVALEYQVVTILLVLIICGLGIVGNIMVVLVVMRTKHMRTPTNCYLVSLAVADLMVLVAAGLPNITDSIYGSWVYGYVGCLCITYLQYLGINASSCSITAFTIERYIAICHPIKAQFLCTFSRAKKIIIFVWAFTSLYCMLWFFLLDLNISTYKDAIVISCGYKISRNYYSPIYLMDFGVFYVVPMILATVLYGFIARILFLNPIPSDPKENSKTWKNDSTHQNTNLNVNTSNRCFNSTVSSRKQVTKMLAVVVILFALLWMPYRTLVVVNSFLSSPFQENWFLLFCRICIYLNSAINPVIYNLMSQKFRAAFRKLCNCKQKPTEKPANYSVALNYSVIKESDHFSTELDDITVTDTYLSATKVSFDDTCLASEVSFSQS
How it was run: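 Kinetic fluorescence assay of agonist-induced calcium release: overnight-plated TRHR cells, room-temperature fluo-8 loading, baseline then compound addition with per-second reads.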

[9] = Nrf2 qHTS screen for inhibitors: Validation (AID 493153; active means well fitted inhibition curve with a large enough effect in the main read-out, with a control signal flat, not every such curve was filed as active); settings: Potency: luciferase luminescence; viability change: measured here: cytotoxicity max response
How it was run: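 In this counterscreened reporter format, each well gives two signals: CellTiter-Fluor fluorescence for cytotoxicity and ARE-luciferase luminescence for Nrf2 function. A549 ARE_Fluc cells in 5% FBS OPTI-MEM were exposed to compound titrations for 18-24 h.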

[10] = qHTS for Inhibitors of Cell Surface uPA Generation: Validation Assay (AID 493164);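 further: RAW 264.7 macrophage cells exposed to compound for 18 h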
How it was run: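 Compounds are titrated over seven points (2.45 nM–38.3 uM final) onto pre-plated RAW 264.7 cells and incubated for 18 h. Retained intracellular ATP, measured with ATP-Lite, indicates blocked lethal factor entry.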

[11] = target: Galactokinase (Homo sapiens) (UniProt P51570); experiment: qHTS Validation Assay for Inhibitors of Human Galactokinase (GALK) (AID 493189)
Sequence of Galactokinase (Homo sapiens) (P51570 whole entry, looked up): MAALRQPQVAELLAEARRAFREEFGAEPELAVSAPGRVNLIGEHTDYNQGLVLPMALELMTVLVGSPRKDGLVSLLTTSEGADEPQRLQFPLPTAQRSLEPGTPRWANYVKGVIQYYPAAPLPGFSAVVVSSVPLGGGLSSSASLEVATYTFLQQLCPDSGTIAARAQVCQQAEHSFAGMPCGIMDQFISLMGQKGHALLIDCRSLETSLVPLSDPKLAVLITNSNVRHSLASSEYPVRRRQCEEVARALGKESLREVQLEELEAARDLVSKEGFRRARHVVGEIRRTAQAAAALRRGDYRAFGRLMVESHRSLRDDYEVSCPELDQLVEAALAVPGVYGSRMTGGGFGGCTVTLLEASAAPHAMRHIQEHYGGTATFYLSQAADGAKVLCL
How it was run: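 Inhibition was measured as remaining ATP, detected by luciferase luminescence after a 1 h room-temperature reaction. Final conditions: 5 nM GALK, 100 uM galactose, 35 uM ATP, pH 8.0 HEPES buffer.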

[12] = Validation screen for small molecules that induce DNA re-replication in SW480 colon adenocarcinoma cells (AID 504364)
How it was run: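 Hoechst-stained SW480 nuclei, imaged at 405 nm excitation after 48 hr compound exposure, were counted for elevated DNA content as the re-replication signal.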

[13] = target: Peptidyl-prolyl cis-trans isomerase NIMA-interacting 1 (Homo sapiens) (UniProt Q13526); experiment: qHTS Validation Assay to Find Inhibitors of Pin1 (AID 504536; active means well fitted inhibition curve with a large enough effect in the polarisation, with a control signal flat, not every such curve was filed as active; the % refers to the polarisation)
Sequence of Peptidyl-prolyl cis-trans isomerase NIMA-interacting 1 (Homo sapiens) (Q13526 whole entry, looked up): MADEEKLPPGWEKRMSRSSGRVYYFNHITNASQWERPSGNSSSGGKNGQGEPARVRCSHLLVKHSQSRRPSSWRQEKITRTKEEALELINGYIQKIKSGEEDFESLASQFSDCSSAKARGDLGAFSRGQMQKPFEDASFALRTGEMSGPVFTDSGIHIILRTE
How it was run: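 Fluorescence polarization competition: compounds (titration) displace HiFluor-488-labeled Pin1-1b peptide from Pin1 (0.3 uM final) in pH 7.5 HEPES buffer with DTT, 10 min at room temperature; %Activity normalized to no-enzyme wells, curves fitted.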

[14] = target: Phosphoglycerate kinase, glycosomal (Trypanosoma brucei brucei) (UniProt P07378); experiment: qHTS Validation Assay to Find Inhibitors of Phosphoglycerate Kinase (AID 504547)
How it was run: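 In TEA buffer (100mM, pH 7.6) containing 5mM MgCl2 and 0.01% Tween-20, the GAPDH-coupled PGK reaction proceeded for 60 minutes at room temperature before a single luminescence reading using Kinase-Glo Plus.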

[15] = target: Ubiquitin carboxyl-terminal hydrolase 1 (Homo sapiens) (UniProt O94782); experiment: Inhibitors of USP1/UAF1: Pilot qHTS (AID 504865); further: nearly all actives have a fitted effect of over 35% in size; further: potency means the concentration at half of the fitted maximal effect
How it was run: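 Deubiquitinase activity followed as kinetic rhodamine fluorescence release from 150 nM Ub-Rho. 1 nM USP1/UAF1 with compound, after 15 min room-temperature preincubation, in HEPES pH 7.8 buffer containing TCEP, EDTA, BSA and Tween-20.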

[16] = target: D(1A) dopamine receptor (Homo sapiens) (UniProt P21728); experiment: HTS Assay for Allosteric Agonists of the Human D1 Dopamine Receptor: Primary Screen for Agonists (AID 488981)
How it was run: as §1

[17] = target: D(1A) dopamine receptor (Homo sapiens) (UniProt P21728); experiment: HTS Assay for Allosteric Agonists of the Human D1 Dopamine Receptor: Primary Screen for Antagonists (AID 488983);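 further: calcium flux response to an EC80 dopamine challenge measured with no-wash dye; nearly all actives have a fitted effect of over 65% in size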; further: potency means the concentration at half of the fitted maximal effect
How it was run: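 In this primary screen, compounds are applied to calcium-dye-loaded HEK293 T-REx cells with force-coupled D1 expression induced overnight at 30 C. An EC80 of dopamine follows the 180 s compound phase, and calcium is monitored for a further 180 s.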

[18] = target: ATP-dependent 6-phosphofructokinase (Trypanosoma brucei brucei) (UniProt O15648); experiment: qHTS Assay to Find Inhibitors of T. brucei phosphofructokinase: hit validation (AID 492961);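 further: luminescence reports ADP formed as PFK phosphorylates fructose-6-phosphate with ATP; series mostly up to about 51 µM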
How it was run: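 Reaction: 0.1 M triethanolamine pH 8.0, 5 mM MgCl2, F6P 0.5 mM, ATP 0.1 mM, PFK 1.25 nM, 45 min RT. Read-out: ADP-Glo luminescence. Analysis: concentration-response fits, classed by r2 and efficacy.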

[19] = target: phosphoglycerate mutase (Leishmania major) (UniProt Q4Q090); experiment: qHTS Validation Assay to Find Inhibitors of Phosphoglycerate Mutase (AID 504548); further: series mostly up to about 58 µM
How it was run: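 Lm PGAM 1.25nM final; 100 mM TEA pH 7.6, 5 mM MgCl2, 0.01% Tween-20; 45 min RT; Kinase-GloPlus, 10 min; end-point luminescence. Enzyme-free wells as negative controls.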

Row | Compound | Potency [1] | Potency [2] | outcome [3] | outcome [4] | outcome [5] | Potency [6] | outcome [7] | activation [8] | Potency [9] | viability change [9] | outcome [10] | outcome [11] | outcome [12] | outcome [13] | outcome [14] | Potency [15] | Potency [16] | Potency [17] | Potency [18] | outcome [19]
1 | CNCC(O)c1ccc(O)c(O)c1 (centres undefined) | inactive | inactive | inactive | inactive | inactive | inactive | inactive | 0.938% (inactive) | inactive | 1.42% | inactive | inactive | inactive | inactive | inactive | inactive |  |  |  | 
2 | CC(C)(C)c1onc(OCP(=O)(O)O)c1CC(N)C(=O)O (centres undefined) | inactive | inactive | inactive | inactive | inactive | inactive | inactive | 1% (inactive) | inactive | 4.09% and -1.93% | inactive | inactive | inactive | inactive | inactive | inactive | inactive | inactive |  | 
3 | CCN(CC)CCOC(=O)C1(C2CCCCC2)CCCCC1 | inactive | inactive | inactive | inactive | inactive | inactive | inactive | -6.69% (inactive) | inactive | -2.64% | inactive | inactive | inactive | inactive | inactive |  |  |  |  | 
4 | CCN(CC)CCNC(=O)c1cc(Cl)c(N)cc1OC | inactive | inactive | inactive | inactive | inactive | inactive | inactive | 1.31% (inactive) | inactive | -1.22% | inactive | inactive | inactive | inactive | inactive | inactive | inactive |  |  | 
5 | C[C@](N)(Cc1ccc(O)cc1)C(=O)O | inactive | inactive | inactive | inactive | inactive | inactive | inactive |  | inactive | 3.53% | inactive | inactive | inactive | inactive | inactive | inactive | inactive | inactive | inactive | 
6 | C#CCN(C)Cc1ccccc1 | inactive | inactive |  | inactive | inactive | inactive | inactive | 0.562% (inactive) | inactive | 1.01% | inactive | inactive | inactive | inactive | inactive | inactive | inactive | inactive | inactive | 
7 | CN1CCN(C2Cc3ccccc3Sc3ccc(Cl)cc32)CC1 (centres undefined) | 14.1 µM (active) | inactive |  | inactive | inactive | inactive |  | 0.75% (inactive) | inactive | -10.9% | inactive | inactive | inactive | inactive | inactive |  |  | 0.199 µM (active) | inactive | 
8 | CC1=C(CC(=O)O)c2cc(F)ccc2/C1=C\c1ccc(S(C)(=O)=O)cc1 | 0.006 µM (active) | inactive | inactive |  | inactive | inactive |  | 0% (inactive) | inactive | -17.2% | inactive | inactive | inactive | inactive | inactive | inactive | inactive | inactive |  | 
9 | CC[C@H]1CN2CCc3cc(OC)c(OC)cc3[C@@H]2C[C@@H]1C[C@H]1NCCc2cc(OC)c(OC)cc21 | inactive | inactive |  |  | inactive |  |  |  |  |  | inactive | inactive |  | inactive | inactive |  | inactive | inactive |  | 
10 | C=Cc1c(C)c2cc3[nH]c(cc4nc(cc5nc(cc1[nH]2)C(C)=C5CCC(=O)O)C(CCC(=O)O)=C4C)c(C)c3C=C | inactive | 31.6 µM (active) | inactive | inactive | inactive | inactive | inactive | 0.125% (inactive) |  |  | inactive | inactive | inactive |  | inactive | inactive and 50.1 µM (active) | inactive | inactive | inactive | 
11 | CC(=O)OCC(=O)[C@@]1(O)CC[C@H]2[C@@H]3CCC4=CC(=O)CC[C@]4(C)[C@H]3C(=O)C[C@@]21C | inactive | inactive | inactive |  | inactive | inactive | inactive | 1.06% (inactive) | inactive | 3.82% | inactive | inactive | inactive | inactive | inactive | inactive | inactive | inactive |  | 
12 | CC(CN(C)C)CN1c2ccccc2CCc2ccccc21 (centres undefined) | 28.2 µM (active) | inactive |  | inactive | inactive | inactive | inactive | 6.88% (inactive) |  |  | inactive | inactive | inactive | inactive | inactive |  | inactive |  |  | inactive
